By inhibition is commonly meant the relative decrease from the control value, in per cent.

Tyrosine-protein kinase ABL1 (Homo sapiens), P00519 [E255K], sequence (P00519 whole entry E255K): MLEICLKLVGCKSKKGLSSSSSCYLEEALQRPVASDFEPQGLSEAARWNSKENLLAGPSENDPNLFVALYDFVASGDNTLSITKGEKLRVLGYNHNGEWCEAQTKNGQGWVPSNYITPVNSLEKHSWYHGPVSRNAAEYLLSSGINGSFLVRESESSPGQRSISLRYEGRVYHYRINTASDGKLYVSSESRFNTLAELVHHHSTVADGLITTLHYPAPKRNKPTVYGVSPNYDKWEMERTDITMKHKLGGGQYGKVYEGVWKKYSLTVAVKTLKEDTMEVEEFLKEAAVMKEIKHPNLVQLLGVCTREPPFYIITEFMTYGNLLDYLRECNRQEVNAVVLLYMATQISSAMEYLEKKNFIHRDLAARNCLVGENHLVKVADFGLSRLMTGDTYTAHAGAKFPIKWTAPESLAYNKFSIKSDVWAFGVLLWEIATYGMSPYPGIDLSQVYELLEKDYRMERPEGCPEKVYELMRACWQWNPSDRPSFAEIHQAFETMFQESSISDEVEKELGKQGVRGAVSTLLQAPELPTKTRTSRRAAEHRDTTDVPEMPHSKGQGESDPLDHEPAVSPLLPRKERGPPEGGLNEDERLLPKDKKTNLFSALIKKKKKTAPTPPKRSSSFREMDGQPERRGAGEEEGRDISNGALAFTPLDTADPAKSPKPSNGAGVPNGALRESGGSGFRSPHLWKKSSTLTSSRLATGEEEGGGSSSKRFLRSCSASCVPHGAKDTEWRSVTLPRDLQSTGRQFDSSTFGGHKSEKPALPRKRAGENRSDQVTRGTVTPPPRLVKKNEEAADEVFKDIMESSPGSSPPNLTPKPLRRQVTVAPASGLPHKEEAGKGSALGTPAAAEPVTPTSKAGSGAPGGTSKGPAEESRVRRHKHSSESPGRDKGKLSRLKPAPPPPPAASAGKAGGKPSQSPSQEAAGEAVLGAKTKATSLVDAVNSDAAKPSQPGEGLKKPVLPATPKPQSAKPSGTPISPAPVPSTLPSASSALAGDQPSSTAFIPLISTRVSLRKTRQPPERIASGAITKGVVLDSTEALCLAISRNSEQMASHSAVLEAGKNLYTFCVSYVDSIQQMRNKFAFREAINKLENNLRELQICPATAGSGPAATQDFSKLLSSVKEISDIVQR

One assay has as its system Tyrosine-protein kinase ABL1 (Homo sapiens), P00519 [E255K]. Conditions: at 0.1 µM.
Consider `CN(C)CCOc1ccc(-c2nc(-c3ccncc3)c(-c3ccc4c(c3)CC/C4=N\O)[nH]2)cc1`, for which the inhibition is 4.28%.
Same read-out and setting: the same measure for `CCN1CCC(CC(=O)Nc2n[nH]c3nnc(-c4cccc(F)c4F)cc23)CC1`: 1.76%; for `COc1cccc(-c2c[nH]c3c(N/N=C/c4ccncc4)ncnc23)c1`: 65%.
Consider `Fc1ccc(-c2nn3ncccc3c2-c2ccnc(Nc3ccc4c(c3)OCCO4)n2)cc1`, for which the inhibition turned out to be 10.2%.
Regarding `COc1cc(Nc2nccc(Nc3ccc4c(C)n[nH]c4c3)n2)cc(OC)c1OC`, the inhibition turned out to be 18.5%.
The same measure, in the same setting: the same measure for `CC(C)COC(=O)c1ccc2c(c1)/C(=C/Nc1ccc(S(N)(=O)=O)cc1)C(=O)N2`: 1.63%; for `NS(=O)(=O)c1ccc(N/N=C2\C(=O)Nc3ccc4ncccc4c32)cc1`: 7.3%.
Same read-out and setting: the same measure for `COc1cc(N2CCN(C(C)C)CC2)ccc1Nc1nc(Nc2ccc(F)cc2C(N)=O)c2cc[nH]c2n1`: -0.24%.
Still for that read-out and setting: the same measure for `CCn1c(-c2nonc2N)nc2c(C#CC(C)(C)O)ncc(OC3CCNCC3)c21`: -0.7%; for `CNC(=O)c1cccc(C#Cc2cncnc2Nc2ccc(OCc3cccc(F)c3)c(Cl)c2)c1`: 0.14%.
On to `Fc1cccc(COc2ccc(Nc3ncnc4sc(-c5ccco5)cc34)cc2Cl)c1`, for which the inhibition came out at 3.34%.
The same measure, in the same setting: in the case of `c1ccc(-c2nc3n(c2-c2ccc4c(c2)OCO4)CCC3)nc1` it was 1.4%; in that of `O=S(=O)(CCNCc1ccc(-c2ccc3ncnc(Nc4ccc(OCc5cccc(F)c5)c(Cl)c4)c3c2)o1)c1ccccc1`, 3.29%; in that of `COc1cc(/C=N/Nc2ncnc3[nH]ncc23)ccc1O`, 36.5%.
Same read-out and setting: the same measure for `CS(=O)(=O)CCNCc1coc(-c2ccc3ncnc(Nc4ccc(OCc5ccccc5)cc4)c3c2)c1`: 1.64%.
The same measure, in the same setting: in the case of `COc1cc2c(cc1Nc1nc(Nc3ccsc3C(N)=O)c3cc[nH]c3n1)N(C(=O)CN(C)C)CCC2(C)C` it was 0.79%.

For another assay the test system is unchanged. Particulars: at 1 µM.
For the molecule `c1ccc(COc2ccc(Nc3ncnc4ccc(-c5ccco5)cc34)cc2)cc1`, the inhibition was determined as 0.29%.
Consider `COc1ccc2c(-c3ccnc(Nc4cccc(OC(F)(F)F)c4)n3)cnn2n1`, for which the inhibition was 4.4%.
On the same count and under the same terms, in the case of `CN1CCC(n2cnc(-c3ccc(F)cc3)c2-c2ccnc(N)n2)CC1` it was 7%; in that of `COc1ccc(-c2cc(-c3c[nH]nc3-c3ccccn3)ccn2)cc1`, 40.9%; in that of `Cc1cccc(Nc2ncc(-c3ccccc3)o2)c1`, 8.14%.
The same measure, in the same setting: the same measure for `COC(=O)c1sc(-n2cnc3cc(OC)c(OC)cc32)cc1OCc1ccccc1C(F)(F)F`: 22.7%.
Same read-out and setting: the same measure for `N#Cc1c(NC(=O)CN2CCOCC2)sc2c1CCCC2`: 4.25%; for `COc1ccc(-c2cc3c(N)ncnc3o2)cc1`: 5.63%; for `N#Cc1c(NC(=O)c2ccc(F)cc2)sc2c1CCCC2`: 1.93%.
As to `Cc1ccc2c(-c3ccnc(Nc4ccccc4)n3)c(-c3ccc(F)cc3)nn2n1`, the inhibition was determined as 15.7%.
The same measure, in the same setting: in the case of `CNC(=O)c1cc(-c2ccc(F)cc2)cc(-c2ccc(S(=O)(=O)N3CCCC3)cc2)c1N` it was 2.4%; in that of `Cc1ccc(O)cc1Nc1ccnc2cc(-c3ccccn3)ccc12`, 96.2%.
Same read-out and setting: the same measure for `CCc1nn2ncccc2c1-c1ccnc(NC2CC2)n1`: 4.01%; for `CCCN1CCC(c2ccc(Nc3nc(Nc4cc(F)ccc4C(N)=O)c4cc[nH]c4n3)c(OC)c2)CC1`: 6.84%.
On the same count and under the same terms, in the case of `Fc1ccc(-c2nn3ccccc3c2-c2ccncc2)cc1` it was 2.14%.
For the molecule `O=C(O[C@H]1CN[C@H](C#Cc2cc3ncnc(Nc4ccc(Cc5ccccc5)cc4)c3s2)C1)N1CCOCC1`, the inhibition is -0.38%.
Same read-out and setting: the same measure for `COc1ccc(-c2nn3ncccc3c2-c2ccnc(Nc3ccc4c(c3)OCCO4)n2)cc1`: 13.9%; for `CN(C)CCOc1ccc(-c2nc(-c3ccncc3)c(-c3ccc4c(c3)CC/C4=N\O)[nH]2)cc1`: 17.5%.
Still for that read-out and setting: in the case of `CCN1CCC(CC(=O)Nc2n[nH]c3nnc(-c4cccc(F)c4F)cc23)CC1` it was 1.65%; in that of `COc1cccc(-c2c[nH]c3c(N/N=C/c4ccncc4)ncnc23)c1`, 91.1%; in that of `Fc1ccc(-c2nn3ncccc3c2-c2ccnc(Nc3ccc4c(c3)OCCO4)n2)cc1`, 40.9%.
Still for that read-out and setting: the same measure for `COc1cc(Nc2nccc(Nc3ccc4c(C)n[nH]c4c3)n2)cc(OC)c1OC`: 67.2%.
Turning to `CC(C)COC(=O)c1ccc2c(c1)/C(=C/Nc1ccc(S(N)(=O)=O)cc1)C(=O)N2`, the inhibition was 21.7%.
Still for that read-out and setting: in the case of `NS(=O)(=O)c1ccc(N/N=C2\C(=O)Nc3ccc4ncccc4c32)cc1` it was 39.2%.
The same measure, in the same setting: in the case of `COc1cc(N2CCN(C(C)C)CC2)ccc1Nc1nc(Nc2ccc(F)cc2C(N)=O)c2cc[nH]c2n1` it was 1.64%.
On the same count and under the same terms, the same measure for `CCn1c(-c2nonc2N)nc2c(C#CC(C)(C)O)ncc(OC3CCNCC3)c21`: -0.01%.
`CNC(=O)c1cccc(C#Cc2cncnc2Nc2ccc(OCc3cccc(F)c3)c(Cl)c2)c1`: the inhibition worked out at 0.64%.
On the same count and under the same terms, in the case of `Fc1cccc(COc2ccc(Nc3ncnc4sc(-c5ccco5)cc34)cc2Cl)c1` it was 3.39%; in that of `c1ccc(-c2nc3n(c2-c2ccc4c(c2)OCO4)CCC3)nc1`, 3.7%; in that of `O=S(=O)(CCNCc1ccc(-c2ccc3ncnc(Nc4ccc(OCc5cccc(F)c5)c(Cl)c4)c3c2)o1)c1ccccc1`, 4.49%.
Same read-out and setting: in the case of `COc1cc(/C=N/Nc2ncnc3[nH]ncc23)ccc1O` it was 83.4%; in that of `CS(=O)(=O)CCNCc1coc(-c2ccc3ncnc(Nc4ccc(OCc5ccccc5)cc4)c3c2)c1`, 0.28%; in that of `COc1cc2c(cc1Nc1nc(Nc3ccsc3C(N)=O)c3cc[nH]c3n1)N(C(=O)CN(C)C)CCC2(C)C`, 4.14%.

For the origin of these results see ChEMBL document CHEMBL1961873, “Compounds: GSK PKIS; Assays: Nanosyn kinase panel” (2012).
